# Laboratory results as given in ChEMBL document CHEMBL2218924, “A broad activity screen in support of a chemogenomic map for kinase signalling research and drug discovery” (Biochem J, 2013).
# Assays:
# [1] = target: T1, Serine/threonine-protein kinase TBK1 (Homo sapiens) (UniProt Q9UHD2); conditions: at 10 µM
# T1 sequence (whole entry): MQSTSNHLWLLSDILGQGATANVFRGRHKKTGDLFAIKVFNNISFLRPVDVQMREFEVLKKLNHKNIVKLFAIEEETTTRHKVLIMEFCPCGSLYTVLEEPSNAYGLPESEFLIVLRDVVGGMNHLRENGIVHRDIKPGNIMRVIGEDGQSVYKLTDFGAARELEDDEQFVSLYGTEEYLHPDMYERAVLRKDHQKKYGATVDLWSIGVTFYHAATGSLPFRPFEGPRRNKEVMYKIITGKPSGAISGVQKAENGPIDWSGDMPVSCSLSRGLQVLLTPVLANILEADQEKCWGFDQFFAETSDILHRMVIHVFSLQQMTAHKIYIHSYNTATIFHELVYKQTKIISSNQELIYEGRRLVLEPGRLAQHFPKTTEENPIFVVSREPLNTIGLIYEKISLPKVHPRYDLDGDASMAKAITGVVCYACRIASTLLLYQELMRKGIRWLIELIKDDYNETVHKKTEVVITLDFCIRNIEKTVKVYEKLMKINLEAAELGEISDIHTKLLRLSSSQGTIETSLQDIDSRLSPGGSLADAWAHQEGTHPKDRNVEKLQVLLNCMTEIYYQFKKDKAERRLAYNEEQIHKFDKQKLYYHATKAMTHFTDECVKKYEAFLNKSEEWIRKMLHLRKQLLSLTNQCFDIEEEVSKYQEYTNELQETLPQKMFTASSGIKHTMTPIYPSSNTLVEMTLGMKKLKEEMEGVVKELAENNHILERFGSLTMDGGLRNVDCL
# [2] = target: Insulin-like growth factor 1 receptor (Homo sapiens) (UniProt P08069); conditions: at 10 µM
# [3] = target: T2, Inhibitor of nuclear factor kappa-B kinase subunit beta (Homo sapiens) (UniProt O14920); conditions: at 10 µM
# T2 sequence (whole entry): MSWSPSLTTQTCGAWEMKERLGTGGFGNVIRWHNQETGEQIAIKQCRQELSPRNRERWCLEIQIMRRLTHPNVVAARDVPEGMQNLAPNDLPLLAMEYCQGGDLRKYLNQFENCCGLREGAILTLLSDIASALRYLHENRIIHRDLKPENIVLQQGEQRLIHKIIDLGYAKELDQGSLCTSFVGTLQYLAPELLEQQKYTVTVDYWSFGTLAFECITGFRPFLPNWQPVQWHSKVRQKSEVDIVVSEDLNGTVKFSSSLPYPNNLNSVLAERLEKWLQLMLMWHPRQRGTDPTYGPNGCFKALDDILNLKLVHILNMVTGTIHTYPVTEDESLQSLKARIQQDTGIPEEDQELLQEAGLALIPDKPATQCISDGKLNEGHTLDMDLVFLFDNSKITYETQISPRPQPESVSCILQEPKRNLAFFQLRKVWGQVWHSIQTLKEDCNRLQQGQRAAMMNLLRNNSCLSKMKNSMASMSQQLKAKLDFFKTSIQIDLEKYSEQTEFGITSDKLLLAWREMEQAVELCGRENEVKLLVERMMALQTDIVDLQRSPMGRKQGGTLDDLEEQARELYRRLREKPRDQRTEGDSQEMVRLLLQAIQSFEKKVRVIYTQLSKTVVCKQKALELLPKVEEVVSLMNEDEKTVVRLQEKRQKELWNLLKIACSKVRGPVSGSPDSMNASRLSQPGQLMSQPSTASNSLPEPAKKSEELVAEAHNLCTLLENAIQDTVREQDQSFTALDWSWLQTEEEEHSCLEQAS
# [4] = target: Insulin receptor (Homo sapiens) (UniProt P06213); conditions: at 1 µM
# [5] = target: Insulin receptor (Homo sapiens) (UniProt P06213); conditions: at 10 µM
# [6] = target: Interleukin-1 receptor-associated kinase 1 (Homo sapiens) (UniProt P51617); conditions: at 1 µM
# [7] = target: Interleukin-1 receptor-associated kinase 1 (Homo sapiens) (UniProt P51617); conditions: at 10 µM
# [8] = target: T3, Interleukin-1 receptor-associated kinase 4 (Homo sapiens) (UniProt Q9NWZ3); conditions: at 1 µM
# T3 sequence (whole entry): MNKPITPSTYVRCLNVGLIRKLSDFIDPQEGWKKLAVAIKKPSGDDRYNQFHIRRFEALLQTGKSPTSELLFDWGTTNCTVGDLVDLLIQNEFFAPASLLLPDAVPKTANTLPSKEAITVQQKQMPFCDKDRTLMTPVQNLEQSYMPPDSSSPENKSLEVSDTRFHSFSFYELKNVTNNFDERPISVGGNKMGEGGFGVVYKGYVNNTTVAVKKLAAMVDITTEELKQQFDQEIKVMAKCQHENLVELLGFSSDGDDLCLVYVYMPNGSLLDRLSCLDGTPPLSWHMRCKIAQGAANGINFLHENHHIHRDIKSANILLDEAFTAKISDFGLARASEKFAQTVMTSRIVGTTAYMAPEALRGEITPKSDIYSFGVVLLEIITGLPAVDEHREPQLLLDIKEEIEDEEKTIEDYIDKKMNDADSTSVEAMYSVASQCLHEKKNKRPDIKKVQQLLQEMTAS
# [9] = target: T3, Interleukin-1 receptor-associated kinase 4 (Homo sapiens); conditions: at 10 µM
# [10] = target: Insulin receptor-related protein (Homo sapiens) (UniProt P14616); conditions: at 10 µM
# [11] = target: T4, TGF-beta receptor type-1 (Homo sapiens) (UniProt P36897); conditions: at 1 µM
# T4 sequence (whole entry): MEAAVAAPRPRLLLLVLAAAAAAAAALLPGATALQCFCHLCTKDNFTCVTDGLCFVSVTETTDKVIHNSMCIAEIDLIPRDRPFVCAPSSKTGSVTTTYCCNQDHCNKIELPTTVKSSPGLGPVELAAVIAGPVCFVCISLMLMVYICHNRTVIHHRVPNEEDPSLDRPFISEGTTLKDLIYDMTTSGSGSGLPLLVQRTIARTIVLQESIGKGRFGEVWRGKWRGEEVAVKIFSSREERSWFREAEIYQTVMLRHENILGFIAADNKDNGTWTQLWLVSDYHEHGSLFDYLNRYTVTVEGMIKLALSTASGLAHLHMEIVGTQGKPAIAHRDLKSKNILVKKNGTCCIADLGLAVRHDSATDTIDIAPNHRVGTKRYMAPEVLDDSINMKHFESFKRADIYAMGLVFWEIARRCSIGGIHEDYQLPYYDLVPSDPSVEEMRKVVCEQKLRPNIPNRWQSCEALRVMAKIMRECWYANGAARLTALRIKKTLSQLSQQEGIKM
# [12] = target: Insulin-like growth factor 1 receptor (Homo sapiens) (UniProt P08069); conditions: at 1 µM
# [13] = target: T5, Inhibitor of nuclear factor kappa-B kinase subunit alpha (Homo sapiens) (UniProt O15111); conditions: at 10 µM
# T5 sequence (whole entry): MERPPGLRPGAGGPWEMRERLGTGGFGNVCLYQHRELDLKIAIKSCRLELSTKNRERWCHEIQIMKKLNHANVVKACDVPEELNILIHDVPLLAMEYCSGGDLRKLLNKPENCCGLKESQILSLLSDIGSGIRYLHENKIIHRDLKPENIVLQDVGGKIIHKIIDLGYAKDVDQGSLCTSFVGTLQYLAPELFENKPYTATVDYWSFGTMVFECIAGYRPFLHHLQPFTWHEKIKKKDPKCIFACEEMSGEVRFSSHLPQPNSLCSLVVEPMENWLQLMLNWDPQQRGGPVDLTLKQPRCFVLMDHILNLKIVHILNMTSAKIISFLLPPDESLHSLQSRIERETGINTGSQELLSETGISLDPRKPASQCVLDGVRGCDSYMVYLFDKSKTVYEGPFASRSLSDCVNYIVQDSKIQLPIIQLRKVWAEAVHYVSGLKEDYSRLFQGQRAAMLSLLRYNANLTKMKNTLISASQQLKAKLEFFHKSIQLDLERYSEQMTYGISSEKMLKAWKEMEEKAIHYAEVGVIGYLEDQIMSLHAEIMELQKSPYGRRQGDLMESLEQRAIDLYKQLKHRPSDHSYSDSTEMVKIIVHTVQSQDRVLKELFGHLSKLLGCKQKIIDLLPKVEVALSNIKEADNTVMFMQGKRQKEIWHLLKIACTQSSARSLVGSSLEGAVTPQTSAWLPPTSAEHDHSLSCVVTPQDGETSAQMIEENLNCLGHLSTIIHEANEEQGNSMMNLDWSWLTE
# [14] = target: T2, Inhibitor of nuclear factor kappa-B kinase subunit beta (Homo sapiens); conditions: at 1 µM
# [15] = target: Insulin receptor-related protein (Homo sapiens) (UniProt P14616); conditions: at 1 µM
# [16] = target: T6, Tyrosine-protein kinase ITK/TSK (Homo sapiens) (UniProt Q08881); conditions: at 1 µM
# T6 sequence (whole entry): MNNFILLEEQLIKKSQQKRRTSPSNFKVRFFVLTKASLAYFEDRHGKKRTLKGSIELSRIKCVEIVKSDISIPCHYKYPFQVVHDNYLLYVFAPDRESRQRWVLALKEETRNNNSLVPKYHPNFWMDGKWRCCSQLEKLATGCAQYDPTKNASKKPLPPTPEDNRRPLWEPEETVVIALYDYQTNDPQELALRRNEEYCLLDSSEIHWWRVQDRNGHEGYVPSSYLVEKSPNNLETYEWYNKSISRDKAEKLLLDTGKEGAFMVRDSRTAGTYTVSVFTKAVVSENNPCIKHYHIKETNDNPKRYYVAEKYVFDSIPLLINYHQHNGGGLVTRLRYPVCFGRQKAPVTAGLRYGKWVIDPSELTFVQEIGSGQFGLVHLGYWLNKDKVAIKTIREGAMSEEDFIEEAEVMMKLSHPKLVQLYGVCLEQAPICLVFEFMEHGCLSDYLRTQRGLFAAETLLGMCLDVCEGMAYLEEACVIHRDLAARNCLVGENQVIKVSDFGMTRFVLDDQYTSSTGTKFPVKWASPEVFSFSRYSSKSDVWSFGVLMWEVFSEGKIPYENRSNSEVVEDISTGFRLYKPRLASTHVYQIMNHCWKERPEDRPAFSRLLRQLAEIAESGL
# [17] = target: Insulin receptor (Homo sapiens) (UniProt P06213); conditions: at 10 µM; remark: listed apart in the source
# [18] = target: Insulin receptor (Homo sapiens) (UniProt P06213); conditions: at 1 µM; remark: listed apart in the source
# [19] = target: T4, TGF-beta receptor type-1 (Homo sapiens); conditions: at 10 µM
# [20] = target: T5, Inhibitor of nuclear factor kappa-B kinase subunit alpha (Homo sapiens); conditions: at 1 µM
# Insulin receptor-related protein (Homo sapiens), sequence (P14616 27-742 limits assumed): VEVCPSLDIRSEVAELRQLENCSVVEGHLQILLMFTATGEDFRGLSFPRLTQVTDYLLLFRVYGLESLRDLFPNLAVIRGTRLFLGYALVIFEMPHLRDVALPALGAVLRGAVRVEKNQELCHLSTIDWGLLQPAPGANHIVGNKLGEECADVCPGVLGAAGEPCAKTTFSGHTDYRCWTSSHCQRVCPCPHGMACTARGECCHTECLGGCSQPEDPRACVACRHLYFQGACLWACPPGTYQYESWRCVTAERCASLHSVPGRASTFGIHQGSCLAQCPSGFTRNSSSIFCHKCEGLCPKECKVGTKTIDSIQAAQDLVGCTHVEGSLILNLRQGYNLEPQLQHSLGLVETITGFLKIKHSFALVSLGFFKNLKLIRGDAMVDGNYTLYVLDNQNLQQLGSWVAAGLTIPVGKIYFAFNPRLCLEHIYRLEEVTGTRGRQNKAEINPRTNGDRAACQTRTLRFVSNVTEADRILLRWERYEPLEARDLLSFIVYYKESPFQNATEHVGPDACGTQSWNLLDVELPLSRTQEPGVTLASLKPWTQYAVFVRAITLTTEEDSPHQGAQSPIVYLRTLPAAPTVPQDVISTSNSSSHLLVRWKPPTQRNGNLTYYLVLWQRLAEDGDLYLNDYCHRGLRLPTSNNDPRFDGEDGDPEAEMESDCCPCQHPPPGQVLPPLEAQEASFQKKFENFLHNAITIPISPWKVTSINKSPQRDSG
# Insulin receptor-related protein (Homo sapiens), sequence (P14616 747-1297 limits assumed): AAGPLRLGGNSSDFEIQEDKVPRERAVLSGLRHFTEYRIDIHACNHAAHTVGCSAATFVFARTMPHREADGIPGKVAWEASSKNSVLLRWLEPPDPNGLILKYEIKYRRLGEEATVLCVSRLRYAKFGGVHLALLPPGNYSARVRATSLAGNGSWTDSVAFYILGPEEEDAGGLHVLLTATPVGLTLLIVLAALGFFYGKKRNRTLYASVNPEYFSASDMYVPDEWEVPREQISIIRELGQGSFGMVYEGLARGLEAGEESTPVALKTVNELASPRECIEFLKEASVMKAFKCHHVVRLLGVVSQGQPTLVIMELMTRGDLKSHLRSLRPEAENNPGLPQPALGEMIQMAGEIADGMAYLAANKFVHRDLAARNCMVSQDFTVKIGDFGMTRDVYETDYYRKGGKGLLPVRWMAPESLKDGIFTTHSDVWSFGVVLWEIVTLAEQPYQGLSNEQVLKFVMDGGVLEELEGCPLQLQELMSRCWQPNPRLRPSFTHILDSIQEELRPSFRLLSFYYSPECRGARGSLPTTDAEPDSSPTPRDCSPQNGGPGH
# Interleukin-1 receptor-associated kinase 1 (Homo sapiens), sequence (P51617 whole entry, looked up): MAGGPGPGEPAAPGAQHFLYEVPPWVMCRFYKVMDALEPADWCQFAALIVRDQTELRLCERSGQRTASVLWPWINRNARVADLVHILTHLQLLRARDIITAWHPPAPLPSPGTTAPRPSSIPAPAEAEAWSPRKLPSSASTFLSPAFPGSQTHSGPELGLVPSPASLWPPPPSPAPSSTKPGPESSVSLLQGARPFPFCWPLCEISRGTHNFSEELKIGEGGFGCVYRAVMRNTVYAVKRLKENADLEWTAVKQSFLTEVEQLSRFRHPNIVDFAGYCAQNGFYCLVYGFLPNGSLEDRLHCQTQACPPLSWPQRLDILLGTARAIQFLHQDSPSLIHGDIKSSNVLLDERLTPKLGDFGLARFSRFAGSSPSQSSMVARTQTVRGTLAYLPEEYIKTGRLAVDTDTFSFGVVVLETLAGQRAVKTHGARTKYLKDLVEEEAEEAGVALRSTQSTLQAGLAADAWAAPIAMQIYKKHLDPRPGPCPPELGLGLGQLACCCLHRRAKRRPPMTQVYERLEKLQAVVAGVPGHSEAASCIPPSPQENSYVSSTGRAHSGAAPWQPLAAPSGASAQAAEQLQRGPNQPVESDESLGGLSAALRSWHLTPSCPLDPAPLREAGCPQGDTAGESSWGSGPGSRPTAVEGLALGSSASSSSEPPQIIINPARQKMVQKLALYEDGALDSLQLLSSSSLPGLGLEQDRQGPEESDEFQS
# Insulin-like growth factor 1 receptor (Homo sapiens), sequence (P08069 31-736 limits assumed): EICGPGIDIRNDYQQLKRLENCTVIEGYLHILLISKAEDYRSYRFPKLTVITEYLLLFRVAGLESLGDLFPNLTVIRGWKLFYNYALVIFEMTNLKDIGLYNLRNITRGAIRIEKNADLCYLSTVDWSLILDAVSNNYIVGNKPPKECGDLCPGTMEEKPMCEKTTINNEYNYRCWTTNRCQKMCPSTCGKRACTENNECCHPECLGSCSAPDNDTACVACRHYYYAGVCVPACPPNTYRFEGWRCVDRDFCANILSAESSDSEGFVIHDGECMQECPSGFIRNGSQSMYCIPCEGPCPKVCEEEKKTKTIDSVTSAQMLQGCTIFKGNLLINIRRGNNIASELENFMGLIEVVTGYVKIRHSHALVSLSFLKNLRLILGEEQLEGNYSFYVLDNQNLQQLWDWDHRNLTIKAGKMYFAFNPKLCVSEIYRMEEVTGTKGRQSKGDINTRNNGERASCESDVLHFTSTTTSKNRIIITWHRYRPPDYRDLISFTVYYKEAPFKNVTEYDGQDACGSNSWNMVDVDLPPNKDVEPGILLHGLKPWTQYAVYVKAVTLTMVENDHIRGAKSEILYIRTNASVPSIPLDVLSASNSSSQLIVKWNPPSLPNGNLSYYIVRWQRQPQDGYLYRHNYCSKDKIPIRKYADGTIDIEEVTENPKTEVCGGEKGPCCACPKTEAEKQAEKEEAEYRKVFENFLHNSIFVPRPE
# Insulin-like growth factor 1 receptor (Homo sapiens), sequence (P08069 741-1367 limits assumed): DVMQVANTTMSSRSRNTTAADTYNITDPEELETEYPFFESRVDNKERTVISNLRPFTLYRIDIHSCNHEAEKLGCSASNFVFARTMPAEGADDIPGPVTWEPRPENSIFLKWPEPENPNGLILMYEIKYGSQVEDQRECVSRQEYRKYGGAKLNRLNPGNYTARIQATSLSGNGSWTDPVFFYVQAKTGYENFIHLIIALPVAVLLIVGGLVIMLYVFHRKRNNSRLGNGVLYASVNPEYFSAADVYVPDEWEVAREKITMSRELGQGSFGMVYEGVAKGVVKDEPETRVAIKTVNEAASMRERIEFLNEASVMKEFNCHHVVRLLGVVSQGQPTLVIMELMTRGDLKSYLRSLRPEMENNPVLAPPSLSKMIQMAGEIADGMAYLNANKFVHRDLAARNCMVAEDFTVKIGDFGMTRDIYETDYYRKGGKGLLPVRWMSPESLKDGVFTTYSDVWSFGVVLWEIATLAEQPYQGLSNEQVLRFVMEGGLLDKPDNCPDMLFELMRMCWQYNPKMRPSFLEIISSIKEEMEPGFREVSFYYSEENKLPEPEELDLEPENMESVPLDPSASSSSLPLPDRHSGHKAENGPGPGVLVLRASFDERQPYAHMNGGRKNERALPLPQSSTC
# Insulin receptor (Homo sapiens), sequence (P06213 28-758 limits assumed): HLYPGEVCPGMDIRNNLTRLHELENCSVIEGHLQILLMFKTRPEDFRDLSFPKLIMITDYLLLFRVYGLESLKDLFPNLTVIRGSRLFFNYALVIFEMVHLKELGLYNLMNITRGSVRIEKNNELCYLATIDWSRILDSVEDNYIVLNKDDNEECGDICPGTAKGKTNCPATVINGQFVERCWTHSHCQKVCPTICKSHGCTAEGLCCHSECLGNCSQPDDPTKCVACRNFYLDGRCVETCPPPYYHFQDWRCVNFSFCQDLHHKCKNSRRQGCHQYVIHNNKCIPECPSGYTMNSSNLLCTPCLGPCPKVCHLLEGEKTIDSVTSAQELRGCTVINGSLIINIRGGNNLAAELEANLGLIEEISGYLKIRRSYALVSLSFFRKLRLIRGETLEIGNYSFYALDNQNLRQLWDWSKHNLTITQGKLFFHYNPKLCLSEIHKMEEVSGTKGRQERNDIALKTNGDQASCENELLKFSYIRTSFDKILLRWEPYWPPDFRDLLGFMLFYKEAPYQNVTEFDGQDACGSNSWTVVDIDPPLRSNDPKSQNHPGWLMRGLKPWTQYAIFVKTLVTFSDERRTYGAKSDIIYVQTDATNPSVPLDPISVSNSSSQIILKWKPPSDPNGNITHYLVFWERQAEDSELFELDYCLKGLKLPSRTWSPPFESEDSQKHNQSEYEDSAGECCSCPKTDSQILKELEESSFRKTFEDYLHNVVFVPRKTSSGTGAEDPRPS
# Insulin receptor (Homo sapiens), sequence (P06213 763-1382 limits assumed): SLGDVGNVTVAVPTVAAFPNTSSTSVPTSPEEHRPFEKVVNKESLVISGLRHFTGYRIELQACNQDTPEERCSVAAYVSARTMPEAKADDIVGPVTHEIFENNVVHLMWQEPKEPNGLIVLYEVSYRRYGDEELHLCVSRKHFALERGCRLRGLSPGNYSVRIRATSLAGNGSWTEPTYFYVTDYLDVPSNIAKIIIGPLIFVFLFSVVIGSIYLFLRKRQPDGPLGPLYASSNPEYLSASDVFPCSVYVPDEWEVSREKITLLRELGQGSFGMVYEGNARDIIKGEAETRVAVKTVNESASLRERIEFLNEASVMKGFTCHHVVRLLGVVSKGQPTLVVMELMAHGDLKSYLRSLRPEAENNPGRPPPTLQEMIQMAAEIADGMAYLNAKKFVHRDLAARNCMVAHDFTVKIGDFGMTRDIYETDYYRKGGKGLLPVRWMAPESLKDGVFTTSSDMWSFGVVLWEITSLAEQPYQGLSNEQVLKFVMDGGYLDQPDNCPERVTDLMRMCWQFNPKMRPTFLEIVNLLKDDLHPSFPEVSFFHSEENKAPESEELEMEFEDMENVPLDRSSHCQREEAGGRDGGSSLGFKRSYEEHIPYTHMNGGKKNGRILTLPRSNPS
structure (smiles),measurement,setting,value
N#Cc1c(NC(=O)c2cccc3ccccc23)sc2c1CCCC2,residual activity,[1],73%
same,residual activity,[2],124%
same,residual activity,[3],100%
same,residual activity,[4],137%
same,residual activity,[5],92%
same,residual activity,[6],94%
same,residual activity,[7],95%
same,residual activity,[8],96%
same,residual activity,[9],72%
same,residual activity,[10],72%
Nc1ncnc2c1cnn2-c1ccccc1,residual activity,[11],92%
same,residual activity,[12],88%
same,residual activity,[2],76%
same,residual activity,[13],85%
same,residual activity,[14],97%
same,residual activity,[3],86%
same,residual activity,[6],93%
same,residual activity,[7],84%
same,residual activity,[9],84%
same,residual activity,[15],135%
same,residual activity,[10],93%
same,residual activity,[16],102%
CN([C@@H](Cc1ccc(OS(=O)(=O)c2cccc3cnccc23)cc1)C(=O)N1CCN(c2ccccc2)CC1)S(=O)(=O)c1cccc2cnccc12,residual activity,[4],134%
same,residual activity,[17],84%
CSc1nc(-c2ccc(F)cc2)c(-c2ccnc(NC(C)c3ccccc3)c2)[nH]1 (stereo unspecified),residual activity,[1],77%
same,residual activity,[13],95%
same,residual activity,[4],126%
same,residual activity,[17],93%
same,residual activity,[18],102%
same,residual activity,[5],98%
same,residual activity,[8],23%
same,residual activity,[9],13%
same,residual activity,[10],73%
same,residual activity,[16],70%
NC(=O)c1ccc(-c2nc(-c3ccc4c(c3)OCCO4)c(-c3ccccn3)[nH]2)cc1,residual activity,[1],72%
same,residual activity,[9],97%
same,residual activity,[15],124%
c1ccc(-c2cnc(Nc3ccc(OCCN4CCCC4)cc3)s2)cc1,residual activity,[1],23%
same,residual activity,[19],74%
same,residual activity,[20],77%
same,residual activity,[13],66%
same,residual activity,[14],116%
same,residual activity,[7],42%
same,residual activity,[8],124%
same,residual activity,[9],80%
same,residual activity,[15],135%
same,residual activity,[10],65%
same,residual activity,[16],81%
Fc1ccc(-c2nc3n(c2-c2ccncc2)CCS3)cc1,residual activity,[1],89%
same,residual activity,[15],128%
O=C(Nc1nc2ccccc2n1CCN1CCOCC1)c1cccc([N+](=O)[O-])c1,residual activity,[1],60%
same,residual activity,[11],76%
same,residual activity,[6],11%
same,residual activity,[7],16%
same,residual activity,[8],13%
same,residual activity,[9],15%
same,residual activity,[16],74%
CCOC(=O)c1c(C)[nH]c(/C=C2\C(=O)Nc3ccccc32)c1C,residual activity,[1],85%
same,residual activity,[20],96%
same,residual activity,[13],88%
same,residual activity,[4],93%
same,residual activity,[17],96%
same,residual activity,[18],84%
same,residual activity,[5],93%
same,residual activity,[6],94%
same,residual activity,[7],99%
same,residual activity,[8],97%
same,residual activity,[9],49%
same,residual activity,[15],93%
same,residual activity,[10],81%
same,residual activity,[16],79%
CC(C)(C)c1nc2c3ccc(F)cc3c3c(=O)[nH]ccc3c2[nH]1,residual activity,[1],3%
same,residual activity,[20],52%
same,residual activity,[13],32%
same,residual activity,[3],27%
same,residual activity,[6],55%
same,residual activity,[7],62%
same,residual activity,[8],61%
same,residual activity,[9],53%
same,residual activity,[15],101%
same,residual activity,[10],52%
